# Screening results as filed in PubChem.
# CHT inh – inhibitors of human choline transporter CHT | High affinity choline transporter 1 (Homo sapiens), Q9GZV3 | CHT-expressing cells, membrane potential dye, choline response; stronger effect = lower value | B-score at 10 µM | actives 0.86% (n = 310,000) | AID 488975, 2010;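 active means B-score over 3 SD under the library average, and starting fluorescence ratio not unusually high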;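 further: choline stimulus applied at its EC90 after an EC20 pre-addition; B-score computed on integrated fluorescence ratio after choline addition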
# Target sequence (Q9GZV3 whole entry, looked up): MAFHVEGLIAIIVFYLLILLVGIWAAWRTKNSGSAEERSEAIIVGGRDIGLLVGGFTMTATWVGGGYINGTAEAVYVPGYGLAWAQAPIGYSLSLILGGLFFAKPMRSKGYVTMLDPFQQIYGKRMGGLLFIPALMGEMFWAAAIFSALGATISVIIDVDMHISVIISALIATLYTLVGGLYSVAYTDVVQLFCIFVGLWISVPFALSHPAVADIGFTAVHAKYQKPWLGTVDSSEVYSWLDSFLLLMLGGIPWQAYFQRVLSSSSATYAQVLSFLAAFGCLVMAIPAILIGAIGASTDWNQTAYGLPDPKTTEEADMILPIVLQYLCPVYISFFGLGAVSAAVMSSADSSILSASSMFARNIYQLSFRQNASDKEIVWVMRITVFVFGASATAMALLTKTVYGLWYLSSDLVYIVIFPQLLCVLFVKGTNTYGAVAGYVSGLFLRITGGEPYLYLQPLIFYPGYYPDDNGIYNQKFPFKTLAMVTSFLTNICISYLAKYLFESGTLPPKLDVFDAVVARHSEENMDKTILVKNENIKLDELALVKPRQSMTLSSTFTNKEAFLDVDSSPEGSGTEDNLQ
# ANO1 block – TMEM16A chloride channel inhibitors, primary screen, cell-based, HTS | Anoctamin-1 (Mus musculus), Q8BHY3 | HEK293 TMEM16A/YFP iodide influx fluorescence, ionomycin | normalized B-score (activity score, 25-100; higher = stronger inhibition) at 10 µM | actives 1.2% (n = 310,000) | AID 588511, 2011;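 active means ratio plate-corrected score three or more library SD toward inhibition, starting fluorescence score within five deviations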;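 further: score derived from kinetic fluorescence span divided by baseline fluorescence per well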
# CHT PAM – CHT positive allosteric modulators, primary screen, cell-based, membrane potential dye, choline EC20; CHT-expressing cells; stronger effect = higher value; LV-AA mutant CHT in HEK293 cells; B-score at 10 µM; actives 0.49% (n = 310,000); AID 488977, 2010;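 active means initial fluorescence not abnormally high and integrated response B-score, plate-corrected, over 3 SD above library mean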
# PHOSPHO1 block – PubChem AID 1565 | Phosphoethanolamine/phosphocholine phosphatase (Homo sapiens), Q8TCT1 | recombinant PHOSPHO1, absorbance phosphatase assay | inhibition, % at 13.3 µM | actives 1.1% (n = 290,000); in the data active means inhibition above about 60%
# HDAC3 inhib – HDAC3 deacetylase inhibitors, primary screen, biochemical, fluorescence, cell-free homogeneous | AID 2718, 2010 | recombinant HDAC3, fluorogenic peptide/trypsin coupled | actives 0.15% (n = 320,000) | inhibition, % at 8.3 µM | Histone deacetylase 3 (Homo sapiens), O15379; in the data active means inhibition above about 26%, passing the limit was not always enough; inconclusive means no clear call, values can overlap the other calls
# ANO1 activ – TMEM16A chloride channel activators or potentiators, primary screen, cell-based, HTS; HEK293 TMEM16A/YFP-H148Q/I152L, iodide quench fluorescence; stronger effect = lower value; B-score at 10 µM; actives 0.3% (n = 340,000); AID 623877, 2012;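 active means fluorescence-ratio B-score plate-corrected deviation score at least 3 library SD below zero, with starting fluorescence score within 5 deviations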;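 further: channel opened by trigger with iodide after compound preincubation; score built on the fluorescence ratio of max minus min over baseline; more negative score means more quench and so TMEM16A activation or potentiation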
# CHT block conf – CHT inhibitors, confirmation, cell-based, membrane potential dye, duplicate | shares compounds with CHT inh | CHT-expressing cells, choline membrane potential dye; LV-to-AA substituted CHT, HEK293 cells | CHT activity remaining % of control (stronger effect = lower value), % at 10 µM | actives 70% (n = 2,400) | AID 493221, 2011;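 active means choline transporter activity left, mean of duplicates at 10 µM, below buffer-only control mean minus 3 SD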;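 further: depolarization triggered by choline at its EC90 following an EC20 pre-addition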
# HEK293 MPD ctr – membrane potential effects in parental HEK293, counter-screen for CHT inhibitor project, cell-based, membrane potential dye; shares compounds with CHT inh; choline response; active = decrease or increase beyond buffer ±3SD; actives 4% (n = 2,400); membrane potential ratio readout (active if shifted either direction beyond buffer ±3SD; no single direction) at 10 µM;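 further: parental cells lack the transporter so any hit is non-specific; ratio is peak minus trough fluorescence over baseline after EC90 choline challenge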
# A number is an active result; n = inactive; u = inconclusive; x = not tested or not shown. Rows were chosen to be rich in hits. Some 3.2% of all compounds tested hit in one or more screens of this group.
SMILES,CHT inh,ANO1 block,CHT PAM,PHOSPHO1 block,HDAC3 inhib,ANO1 activ,CHT block conf,HEK293 MPD ctr
CC(C)(C)c1ccc(-c2nnc(N)s2)cc1,-6,n,n,n,n,n,n,n
CCC(C(=O)NC(C)CCc1ccccc1)n1nc(C)n2c(cc3occc32)c1=O (stereo not drawn),-11.3,n,n,n,n,n,n,-8.54
Cc1ccnc(NC(=O)c2ccc(C(=O)c3ccccc3)cc2)c1,n,n,n,x,x,n,x,x
O=C(CCc1ccc(S(=O)(=O)N2CCOCC2)cc1)N/N=C/c1ccc(O)c(O)c1O,-12,n,n,n,u,n,n,n
Oc1ccc(-c2n[nH]c(C(F)(F)F)c2-c2ccccc2)c(O)c1,-5.2,100,n,n,n,n,62%,n
N=C(N)SCc1ccccn1,-5.9,n,n,n,n,n,33%,n
O=C(COC(=O)c1cc[n+]([O-])cc1)Nc1ccc(Cl)cc1Cl,x,x,x,x,n,n,x,x
CC/C(=C/c1sc2ccc(C)cc2[n+]1CCO)SC,n,n,n,n,n,n,x,x
CCCCCCCCC[n+]1cccc2c3ccccc3ccc21,-6.8,100,n,n,n,n,59%,n
O=C(Cn1c(=O)oc2ccccc21)NCc1ccco1,n,n,n,n,n,n,x,x
O=S(=O)(Nc1nc2ccccc2nc1N1CCc2ccccc2C1)c1ccc(Br)cc1,n,n,n,n,n,n,x,x
Cc1cc(C)nc(NC(=O)c2ccc(C)c([N+](=O)[O-])c2)n1,n,n,n,n,n,n,x,x
CCOC(=O)c1c(/N=C/c2cc([N+](=O)[O-])ccc2O)sc(C)c1C,-5,n,n,n,n,n,n,n
Cc1nnc(NC(=O)c2ccc(S(=O)(=O)N3CC(C)OC(C)C3)cc2)o1 (stereo not drawn),n,n,n,n,n,n,x,x
Cc1c(NC(=S)NC(=O)c2ccc(-c3ccc(Cl)cc3)o2)cccc1C(=O)O,-8.85,n,n,n,n,n,55.1%,n
COCCN=c1scc(-c2ccco2)n1/N=C/c1ccc(O)c(O)c1O,n,n,n,n,n,n,x,x
CC1CCC(NC(=O)Cn2c3c(c(-c4ccccc4Cl)cc2=O)CCC3)CC1 (stereo not drawn),-6.81,n,n,n,n,n,45.6%,n
O=C(Nc1ccc(Cl)cn1)C1CCCN(c2ncnc3c2nc2n3CCCCC2)C1 (stereo not drawn),-6,n,n,n,n,n,31.8%,n
CC1CCCCC1NC(=O)c1ccc(S(=O)(=O)NCC2CCCO2)cc1 (stereo not drawn),-11.9,n,n,n,n,n,11.1%,n
Cc1ccc(S(=O)(=O)C(C#N)c2nc3ccccc3nc2N2CCC(C)CC2)cc1 (stereo not drawn),x,x,x,n,x,n,x,x
CCn1c(SCC(=O)c2ccccc2)nnc1-c1cccs1,-6.6,n,n,n,n,n,68%,n
CN(CC(=O)Nc1ccc(Cl)cc1)C(=O)CCNC(=O)c1ccc(Cl)cc1,x,x,x,x,n,n,x,x
COC(=O)c1ccc(C)c(NC(=O)COC(=O)C2CC3CCCC(C2)C3=O)c1 (stereo not drawn),n,n,n,x,x,n,x,x
Cc1ccc(C(=O)Cn2c3[n+](c4ccccc42)CC(O)CS3)cc1 (stereo not drawn),n,n,n,n,n,n,x,x
O=C1NC(=Nc2ccccc2Cl)S/C1=C\c1cccc([N+](=O)[O-])c1O,-5.03,25,n,x,n,n,38.5%,n
SMILES,CHT inh,ANO1 block,CHT PAM,PHOSPHO1 block,HDAC3 inhib,ANO1 activ,CHT block conf,HEK293 MPD ctr
O=S(=O)(c1ccccc1)c1nc(NCc2cccnc2)sc1Cl,n,n,n,n,n,n,x,x
O=C(NCCCN1CCOCC1)c1ccc(Cl)c(S(=O)(=O)N2CCCCCC2)c1,-8.3,n,n,n,n,n,37%,n
CCn1c2ccc(C)cc2c2nnc(SCCN3CCOCC3)nc21,n,n,n,n,n,n,x,x
CCN(CC(=O)Nc1ccc2c(c1)CCC2)Cc1nc2ccccc2c(=O)[nH]1,-5.1,n,n,n,n,n,n,n
Cc1ccc(CSc2nc3c(c(N(C)C)n2)CCCC3)cc1,n,n,n,n,n,n,x,x
COc1cccc(/C=N/NC(=O)C[n+]2ccccc2)c1O,n,n,n,n,n,n,x,x
O=C(CSc1c2c(nc3ccc(Cl)cc13)CCCC2)NCCCN1CCOCC1,-8.63,n,n,n,n,n,18.2%,n
Cc1ccc(C(=O)O/N=C(\N)c2cccc([N+](=O)[O-])c2)cc1,n,n,n,n,n,n,x,x
COC(=O)c1cc(C(=O)OC)cc(N2C(=O)CC(NNC(=O)c3ccc(C)cc3)C2=O)c1 (stereo not drawn),-5.4,n,n,n,n,n,n,n
CCNc1nc2[nH]c(=O)c3c(c2s1)OC(N)=C(C#N)C3c1ccc(C)cc1 (stereo not drawn),-4.95,n,n,n,n,n,67.3%,n
O=C(CS(=O)c1ccc(C(F)(F)F)cc1[N+](=O)[O-])Oc1ccccc1 (stereo not drawn),-4.98,n,n,n,n,n,-5.7%,n
CCCn1c(C)cc(=O)c2cc(NC(=O)c3ccccn3)ccc21,-5.1,n,n,n,n,n,53%,2.8
COc1ccc(C2/C(=C(/O)c3ccccc3)C(=O)C(=O)N2c2ccccn2)cc1 (stereo not drawn),n,n,n,n,n,n,x,x
Cc1ccccc1NC(=O)c1ccc(C)c(S(=O)(=O)NCc2cccnc2)c1,-7.2,n,n,n,x,n,27.0%,n
COc1ccc(N2CCN(C(=O)COCc3cc(-c4ccc5c(c4)OCO5)on3)CC2)cc1,n,n,n,n,u,n,x,x
CC1CCN(CCNC(=O)C2CCCN(c3ncnc4c3nc3n4CCCCC3)C2)CC1 (stereo not drawn),-10.5,n,n,n,n,n,32.1%,n
Cc1ccc(C2=NC(C(F)(F)F)(C(F)(F)F)c3c(n(-c4ccc(F)cc4)c(=O)[nH]c3=O)N2)cc1,n,n,n,n,n,n,x,x
